Laboratory results as given in PubChem BioAssay (NCATS).
Results filed as inconclusive are left out. Entries that show only a call come without a potency. Values without a mark were called inactive. Calls of active or inactive are those of the source. Calls follow the shape of the dose curve; as a rule, active = well fitted inhibition curve with a large enough effect; inconclusive = small, poorly fitted or top-dose-only effect; inactive = flat fitted curve, though single readings scatter.

biological target: Calcium and integrin-binding protein 1 (Homo sapiens) (UniProt Q99828); experiment: Primary qHTS for Identification of Calcium Integrin Binding Protein 1 (CIB1) Competitor (AID 1508620); settings: CIB1-GST / FITC-alphaIIb peptide fluorescence polarization; series mostly up to 114 µM; also: top concentration of the series differs between compounds
How it was run: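 Fluorescence polarization competition: GST-tagged CIB1 (1 uM final) preincubated with compound 15 min at room temperature, then FITC-labelled alphaIIb peptide (100 nM final) added. After 15 min at room temperature, polarization read at Ex 480/Em 540.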

Chain of Calcium and integrin-binding protein 1 (Homo sapiens) (Q99828 whole entry, looked up): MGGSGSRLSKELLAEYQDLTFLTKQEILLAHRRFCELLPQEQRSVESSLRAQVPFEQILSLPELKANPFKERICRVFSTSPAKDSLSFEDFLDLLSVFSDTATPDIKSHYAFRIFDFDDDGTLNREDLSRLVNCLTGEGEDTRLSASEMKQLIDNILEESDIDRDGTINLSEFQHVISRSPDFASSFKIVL

**Q.** COc1cc(CCC2=NN=C(NC(=O)c3ccc(N4C[C@@H](C)N[C@@H](C)C4)cc3)C2)cc(OC)c1 was tested. Which Potency did it give?
**A.** inactive

**Q.** Which Potency does the source give for CCCCc1c(-c2ccc(OC)cc2)[nH]c2nccnc12 here?
**A.** inactive

**Q.** With CN[C@@H]1[C@H](O[C@H]2[C@H](O[C@@H]3[C@@H](O)[C@H](O)[C@@H](N=C(N)N)[C@H](O)[C@H]3N=C(N)N)O[C@@H](C)[C@]2(O)CO)O[C@@H](CO)[C@H](O)[C@H]1O as the compound, how does the Potency read?
**A.** inactive

**Q.** How did the Potency turn out when Cc1noc(-c2ccc(-c3ccc(CC(=O)O)cc3)cc2)c1NC(=O)O[C@H](C)c1ccccc1Cl was run?
**A.** inactive

**Q.** For COc1ccc(-c2ccccc2)cc1NS(=O)(=O)c1cc(Cl)cc(Cl)c1O, which Potency is on record?
**A.** inactive

**Q.** C=C(C(=O)OC)[C@@H]1CC=C2C=CC(=O)[C@H](C)[C@@]2(C)C1 was tested. Which Potency did it give?
**A.** inactive

**Q.** With C[C@@H](c1ccc2nccn2c1)n1nnc2ncc(-c3cnn(C)c3)nc21 as the compound, how does the Potency read?
**A.** inactive

**Q.** COC(=O)CC(O)CC(O)/C=C/c1c(C)ccc2c1C(OC(C)=O)CC(C)C2 (centres undefined) was tested. Which Potency did it give?
**A.** inactive

**Q.** Which Potency does the source give for C#CCCCn1cc(-c2cccc3c2N[C@H](C)CC(=O)N3)cn1 here?
**A.** inactive

**Q.** Which Potency does the source give for CC1CCC/C=C/C(=O)c2c(O)cc(O)cc2CC(=O)O1 (centres undefined) here?
**A.** inactive

**Q.** How did the Potency turn out when O=C(NO)c1cnc(N2CCN(S(=O)(=O)c3ccc4ccccc4c3)CC2)nc1 was run?
**A.** inactive

**Q.** Which Potency does the source give for C/C=C/C=C/C=C/C(=O)O[C@@H]1C=C(CO)C(O)(C(=O)OC)[C@@]2(C)CCCC(C)(C)C12 (some centres undefined) here?
**A.** inactive

**Q.** With C[C@@H]1O[C@@H](O[C@H]2[C@@H](OC(=O)[C@]34CCC(C)(C)CC3C3=CCC5[C@@]6(C)C[C@H](O)[C@H](O[C@@H]7O[C@H](CO)[C@@H](O)[C@H](O)[C@H]7O[C@@H]7OC[C@@H](O)[C@H](O)[C@H]7O)[C@@](C)(C(=O)O)C6CC[C@@]5(C)[C@]3(C)CC4)OC[C@H](O)[C@@H]2O)[C@H](O)[C@H](O)[C@H]1O[C@@H]1OC[C@@H](O)[C@H](O)[C@H]1O (some centres undefined) as the compound, how does the activity change, negative = inhibition read?
**A.** -5.44% [at 12.4 µM]

**Q.** CNC(=O)COC(=O)N1CCC(CCc2ccc(Cl)cc2)CC1 was tested. Which Potency did it give?
**A.** inactive

**Q.** For COc1ccc(CNCc2cccc3ccccc23)cc1, which Potency is on record?
**A.** inactive

**Q.** CCOc1cc(C(C)(C)C)ccc1C1=NC(C)(c2ccc(Cl)cc2)C(C)(c2ccc(Cl)cc2)N1C(=O)N1CCN(CCCS(C)(=O)=O)CC1 (centres undefined) was tested. Which Potency did it give?
**A.** inactive

**Q.** For CC(C)c1ccc(-c2cc(=O)c3ccccc3o2)cc1, which Potency is on record?
**A.** inactive

**Q.** How did the Potency turn out when Cc1ccc(O)cc1Nc1ccnc(Nc2cccc(C(N)=O)c2)n1 was run?
**A.** inactive

**Q.** Which Potency does the source give for CC(=O)C1(C)CCC2C3C=C(C)C4=CC(=O)CCC4(C)C3CCC21C (centres undefined) here?
**A.** inactive

**Q.** For COC1C(O)C(OC2CCC3(C)C(CCC45CCC6C7(COC(=O)C7)OC4(O)C6(C)CCC35)C2)OC(C)C1OC1OC(CO)C(OC2OC(CO)C(O)C(O)C2O)C(O)C1O (centres undefined), which Potency is on record?
**A.** inactive

**Q.** O=S(=O)(NCc1ccccn1)c1ccc(Br)c2ccccc12 was tested. Which Potency did it give?
**A.** inactive

**Q.** Which Potency does the source give for CS(=O)(=O)c1ccc(Oc2cc(F)cc(C#N)c2)c2c1[C@H](O)C(F)(F)C2 here?
**A.** inactive

**Q.** How did the Potency turn out when CC(/C=C/C(=O)NO)=C\[C@@H](C)C(=O)c1ccc(N(C)C)cc1 was run?
**A.** inactive

**Q.** Which Potency does the source give for CC(=O)OC1C(O)CC2(C)C(CCC3(C)C2CC=C2C4C5(CCC(CO[C@@H]6O[C@H](CO)[C@@H](O)[C@H](O)[C@H]6O)(OC5=O)C4(C)O)C(O)CC23C)C1(C)C (some centres undefined) here?
**A.** inactive

**Q.** Which Potency does the source give for COc1cc(N2CCOCC2)ccc1NC(=O)c1csc(-c2cccnc2)n1 here?
**A.** inactive

**Q.** Which Potency does the source give for C[C@@H]1CC[C@]2(C(=O)O)CC[C@]3(C)C(=CCC4[C@@]5(C)CC[C@H](O)[C@](C)(C(=O)O)C5CC[C@]43C)C2[C@]1(C)O (some centres undefined) here?
**A.** inactive

**Q.** With C=C[C@]1(C)C[C@H](O)[C@H]2C(=C)C(=O)O[C@@H]2[C@H]1C(=C)CO as the compound, how does the Potency read?
**A.** inactive

**Q.** How did the Potency turn out when O=C(Nc1nc2cc(C(F)(F)F)cc(NC3CC3)n2n1)c1cccnc1 was run?
**A.** inactive

**Q.** CCC/C=C/c1cc2c(C=O)c(O)c(CC=C(C)C)cc2o1 was tested. Which Potency did it give?
**A.** inactive

**Q.** Which Potency does the source give for O=C(NCCCCCCCCNC(=O)C(Cl)Cl)C(Cl)Cl here?
**A.** inactive

**Q.** With CC(C)(O)C1Cc2c(ccc(C(=O)CCc3ccccc3)c2O)O1 (centres undefined) as the compound, how does the Potency read?
**A.** inactive

**Q.** C=CS(=O)(=O)NC1CCN(C(=O)CNc2cc(I)c(Cl)cc2OC)CC1 was tested. Which Potency did it give?
**A.** inactive

**Q.** How did the Potency turn out when CCCOc1ccc(S(=O)(=O)N2CCN(CCO)CC2)cc1-c1nc2c(CCC)cn(CC)c2c(=O)[nH]1 was run?
**A.** inactive

**Q.** With CC(=O)O[C@@]12CO[C@@H]1C[C@H](O)[C@@]1(C)C(=O)[C@H](O)C3=C(C)[C@@H](OC(=O)[C@H](O)[C@@H](NC(=O)OC(C)(C)C)c4ccccc4)C[C@@](O)([C@@H](OC(=O)c4ccccc4)C12)C3(C)C (some centres undefined) as the compound, how does the Potency read?
**A.** inactive
